Screening results: PubChem, National Center for Advancing Translational Sciences (NCATS)
ClpP mod = qHTS Assay for Activators of ClpP. ATP-dependent Clp protease proteolytic subunit (Bacillus subtilis (strain 168)), P80244. purified B. subtilis ClpP, FRET peptide cleavage, 20 min. Potency, µM (highest dose often 57.5 µM), for the others: at the top dose activity change, negative = active. 1.9% of 340,000 active; active means well fitted falling curve with a large enough effect; inconclusive means small, poorly fitted or top-dose-only effect; inactive means no such curve, though single readings can be large or run the other way; further: potency means the concentration at half of the fitted maximal effect; the source files actives as falling curves though it sought activators and does not explain the sign; nearly all actives have a fitted effect of over 65% in size
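Buffer: 100 mM Tris/HCl pH8, 100 mM KCl, 0.05% low protease BSA, 2.5% glycerol, 0.01% Tween-20. ClpP 10 microg/mL final; 20 min RT; delta FRET normalized to ADEP and DMSO controls.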
DRD3 antagonist = blocks the human D3 dopamine receptor. AID 652054. P35462. max response, negative = inhibition, %. D3R cells, DiscoveRx beta-arrestin luminescence, antagonist mode; hits give low values. 2.5% of 360,000 active; in the data active means max response below about -50%; inconclusive means no clear call, values can overlap the other calls; further: on the % scale 0 is the no-effect control and ±100 the full control effect
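Cells expressing the human receptor were seeded at 1500 cells/well, incubated overnight at 37 degrees C in 5% CO2, then exposed to library compounds with dopamine controls for 90 minutes at 37 degrees C before luminescent detection.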
IL1B secr inh = inflammasome signaling inhibition, IL-1 beta readout. activity change, % at 57.5 µM. 4.7% of 360,000 active. THP-1 LPS/ATP IL-1B secretion, AlphaLISA, 16 h; hits give low values; in the data active means activity change below about -50%; inconclusive means mostly about -30% to -49%; further: on the % scale 0 is the no-effect control and ±100 the full control effect
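Secreted IL-1B measured by AlphaLISA bead assay after 16 h compound exposure of THP-1 cells; compounds (final up to 57.5 uM) added 1 h before LPS (250 ng/mL) and ATP (1.25 mM) stimulation; lower signal means less secretion.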
DT40 TDP1 no CPT = qHTS for Inhibitors of human tyrosyl-DNA phosphodiesterase 1 (TDP1): qHTS in cells in absence of CPT; DT40 Tdp1-/- hTDP1 cells, no CPT, ATP luminescence, 48 h; Potency, µM (series often up to 46.2 µM), inactives show top-dose activity change, negative = growth inhibition, hits mostly inhibitors; 15% of 420,000 active; AID 686978, 2013; further: potency means the concentration at half of the fitted maximal effect; on the % scale 0 is the no-effect control and ±100 the full control effect; nearly all actives have a fitted effect of over 55% in size
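Seeded 400 DT40-hTDP1 cells/well (vehicle DMSO, no 20 nM CPT); pinned compounds; ≥48 hr at 37 °C; CellTiter-Glo luminescence as viability measure.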
DRD3 agonist = D3 dopamine receptor (human) agonism | D3R DiscoveRx beta-arrestin cells, luminescence, 90 min | AID 652048 | max activation, % | 0.58% of 410,000 active; in the data active means max activation above about 30%; further: 0% is about no effect
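Agonist mode: compounds and dopamine controls were applied to plated cells for 90 min at 37 degrees C after an overnight attachment at 1500 cells/well. Luminescent read-out followed 30 - 60 minutes at room temperature with DiscoveRx detection reagent.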
DT40 TDP1 CPT = growth inhibition of DT40 Tdp1-/-;hTDP1 cells with camptothecin (screen for TDP1 inhibitors). chicken DT40 Tdp1-/-;hTDP1 cells + 20 nM CPT, ATP luminescence, 48 h. Potency, µM (doses to about 46.2 µM), for the others: top-dose activity change, negative = growth inhibition, usual class: inhibitors. 12% of 420,000 active. AID 686979; further: potency means the concentration at half of the fitted maximal effect; on the % scale 0 is the no-effect control and ±100 the full control effect; nearly all actives have a fitted effect of over 55% in size
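Chicken DT40 Tdp1-/- cells complemented with human TDP1, 400 cells/well, exposed to compounds plus 20 nM camptothecin for at least 48 h at 37 C; viability read as ATP content by CellTiter-Glo luminescence.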
Active calls of the source: *; u = inconclusive; x = not tested or not shown. A selection: hits, their analogues and other compounds. The true share with any hit is near 21%. Unless noted, the call rests on the fitted dose curve; in most records, active means well fitted inhibition curve with a large enough effect; inconclusive means small, poorly fitted or top-dose-only effect; inactive means flat fitted curve, though single readings scatter.

SMILES	ClpP mod	DRD3 antagonist	IL1B secr inh	DT40 TDP1 no CPT	DRD3 agonist	DT40 TDP1 CPT
CCOC(=O)c1csc(N/N=C2\CCCc3ccccc32)n1	0.2%	27.8	14.6	16.4µM*	0.2	u
Cc1ccc(CN2CCN(Cc3ccccc3)C(CCO)C2)s1 (configuration not stated)	-0.5%	-52.9*	-6.8	-17.8%	-13.2	-47.6%
O=C(OCc1ccc(O)cc1)c1c(-c2ccsc2)oc2ccc(N3CCOCC3)cc12	0.0%	42.8	-12.5	13µM*	-23.9	18.4µM*
Cc1cc(NC(=O)c2ccc(F)cc2F)n(-c2nc3ccccc3[nH]2)n1	-15.7%	19.6	1.6	-15.8%	24.5	u
Cc1ccsc1C(=O)N(Cc1nnc(-c2ccccc2Cl)o1)C1CC1	-1.2%	19.1	-4.4	u	5.5	u
Cc1cccc(C(=O)N2CC3(C)CC2CC(C)(C)C3)c1 (configuration not stated)	-3.9%	25.9	21.6	23.1µM*	3.3	20.6µM*
COc1ccc(C(CCNC(C)c2ccccc2)c2ccc(F)cc2)cc1 (configuration not stated)	-2.2%	u	-50.2*	7.31µM*	-8.0	7.31µM*
CCCCNC(=O)c1ccc2c(c1)N(Cc1ccc(F)cc1)C(=O)c1ccccc1S2=O (configuration not stated)	-4.4%	x	x	18.4µM*	-12.3	23.1µM*
CCCN1CCN(C(=O)Cn2nc(C)n3c(cc4c(OC)cccc43)c2=O)CC1	x	-1.2	15.0	-25.0%	45.5*	-4.9%
CCN(c1ccc(OC)cc1)S(=O)(=O)c1ccc2[nH]c3c(c2c1)CCCCC3	u	x	x	x	7.7	x
Cc1ccnc(Nc2nc(-c3ccc(Cl)cc3)cs2)c1	x	-7.2	4.7	20.6µM*	-7.4	u
CC(C)(C)OC(=O)N1CCC(c2c(C(=O)NCCN3CCOCC3)cnn2-c2ccc(F)cc2)CC1	-2.2%	x	x	u	0.9	u
Cc1cccc(C(=O)Nc2cccc3cccnc23)c1	-0.5%	-1.1	11.0	-18.0%	6.7	6.8%
COc1cc(NC(=O)C2CC(c3ccc(Cl)cc3)=NO2)cc(OC)c1OC (configuration not stated)	-0.3%	35.8	-17.1	u	0.5	-25.7%
Cc1ccc(-n2cnc(N)c2C(=O)c2cccc([N+](=O)[O-])c2)cc1	x	-17.6	x	29.1µM*	-0.5	u
OCCOCCn1c(C(CO)Nc2nc(-c3ccc(F)cc3)cs2)nc2ccccc21 (configuration not stated)	-3.5%	-4.5	1.3	u	-6.3	-22.1%
COc1ccc2c(c1)CC[C@@H]1[C@@H]2CC[C@]2(C)[C@@H](C(=O)O)C[C@@H]12	0.0%	0.0	24.1	-6.1%	5.1	-12.9%
COc1ccc(N(CCC#N)S(=O)(=O)c2cccc3nsnc23)cc1	6.5%	-6.1	-2.8	-22.7%	-7.6	-12.0%
CSCCOC(=O)c1[nH]c2c(c1C)C(=O)CC(c1ccco1)C2 (configuration not stated)	1.6%	-25.4	52.5	0.82µM*	-6.1	0.731µM*
O=C(CSc1ncnc2[nH]ncc12)Nc1cccc(Oc2ccccc2)c1	x	0.0	-89.9*	u	-10.4	u
COc1ccc(OC)c(NC(=O)c2oc(=O)c3ccccc3c2-c2ccccc2)c1	-0.7%	x	x	20.6µM*	2.6	u
Cc1cc(=O)c2cc(C(=O)Nc3ccc(F)cc3)ccc2[nH]1	-9.0%	x	x	-10.5%	-14.6	-0.2%
COc1ccc(Cl)cc1NC(=O)C1CCN(C(=O)Nc2ccccc2)CC1	2.4%	9.5	-28.1	u	-11.3	u
COc1ccc(OC)c(NC(=O)CCCc2nnc3n(C(C)C)c(=O)c4sccc4n23)c1	-7.2%	x	x	u	8.0	-16.8%
